# Mdm2 MdmX PPI: inhibitors of human Mdm2-MdmX association, primary screen, cell-based, luminescence, split luciferase, SaOS-2, uHTS; Protein Mdm4 (Homo sapiens) + E3 ubiquitin-protein ligase Mdm2 (Homo sapiens), …; SaOS-2 split-luciferase Mdm2/MdmX complementation; inhibition, % at 8 µM; actives 3% (n = 330,000);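 active = inhibition of at least 50% at 8 µM in the primary screen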
# Target sequence (O15151 whole entry, looked up): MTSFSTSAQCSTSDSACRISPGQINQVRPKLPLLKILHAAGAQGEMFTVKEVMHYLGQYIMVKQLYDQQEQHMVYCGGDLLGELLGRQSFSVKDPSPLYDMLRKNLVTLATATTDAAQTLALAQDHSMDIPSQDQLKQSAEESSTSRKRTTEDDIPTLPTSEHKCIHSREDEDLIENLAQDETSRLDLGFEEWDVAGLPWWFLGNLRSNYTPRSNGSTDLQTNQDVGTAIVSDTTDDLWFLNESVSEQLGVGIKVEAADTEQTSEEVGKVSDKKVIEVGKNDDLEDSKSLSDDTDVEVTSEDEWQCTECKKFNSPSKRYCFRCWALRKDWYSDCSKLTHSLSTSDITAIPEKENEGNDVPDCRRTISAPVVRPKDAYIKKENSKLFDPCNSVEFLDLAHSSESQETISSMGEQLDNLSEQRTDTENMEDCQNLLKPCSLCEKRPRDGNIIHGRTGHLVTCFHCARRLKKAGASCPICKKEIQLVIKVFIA
# Target sequence (Q00987 whole entry, looked up): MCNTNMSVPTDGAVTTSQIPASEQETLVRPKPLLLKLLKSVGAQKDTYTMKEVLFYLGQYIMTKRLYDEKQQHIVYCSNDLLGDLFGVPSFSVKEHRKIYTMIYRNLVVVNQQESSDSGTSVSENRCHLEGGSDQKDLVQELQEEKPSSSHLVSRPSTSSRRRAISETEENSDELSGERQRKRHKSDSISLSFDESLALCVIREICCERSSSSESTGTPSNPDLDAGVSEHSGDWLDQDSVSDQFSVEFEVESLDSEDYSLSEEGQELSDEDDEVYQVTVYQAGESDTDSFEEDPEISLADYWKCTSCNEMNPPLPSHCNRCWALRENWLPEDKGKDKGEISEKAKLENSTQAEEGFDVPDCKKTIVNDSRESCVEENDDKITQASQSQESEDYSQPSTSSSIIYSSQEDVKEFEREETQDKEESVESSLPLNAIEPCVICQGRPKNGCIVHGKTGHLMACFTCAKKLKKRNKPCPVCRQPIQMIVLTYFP
# Beta cell apopt: inhibitors of cytokine-induced beta cell apoptosis, primary screen, luminescence. INS-1E cytokine-induced death, ATP luminescence, 48 h; percent of positive-control rescue, neutral wells zero. protection from apoptosis, % (test concentration not listed). actives 0.8% (n = 300,000). AID 435005, 2010;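 active = Every replicate reaches about 75%, or at least half do and their mean reaches it too, limit read from the data; inconclusive = At least half of replicates reach the limit but their mean does not; inactive = Under half of replicates reach the limit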;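 note: 0% = cytokine-treated negative control wells and 100% = positive control rescue; higher means more ATP so stronger rescue from cytokine killing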
# aSyn UTR inh: MLPCN primary screen, SNCA 5' untranslated region | alpha-synuclein 5'UTR reporter, inhibitor activity | inhibition, % (tested at 7.5 µM) | actives 0.82% (n = 300,000) | AID 1813, 2009; in the data active = inhibition above about 60%; inconclusive = no clear call, values can overlap the other calls;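 note: H4 neuroglioblastoma cells stably carrying SNCA 5'UTR luciferase fusion; 0% = DMSO wells and 100% = positive control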
# Bfl-1 A1 inh: caspase 3/7 activation in MEF A1-2A-BIM cells, primary screen, A1 inhibitor project, cell-based, luminescence, HTS. Caspase-Glo 3/7 luminescence, 3 h; percent of clofoctol response, vehicle zero. caspase activation, % (no concentration beside the values). actives 0.066% (n = 330,000);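 active = over half of replicate activation scores above 10%, or exactly half above 10 with the replicate mean above 10; inconclusive = replicate mean below 10 yet half the replicates above 10; inactive = over half of replicates below 10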
# CSC inhib: cancer stem cell viability inhibitors, primary screen, luminescence; cancer stem cell-like cells viability; inhibition, % at 7.5 µM; actives 1.1% (n = 300,000); in the data active = inhibition above about 75%; inconclusive = no clear call, values can overlap the other calls; tested in HMLE shEcad cells
# Mdm2-MdmX conf: Mdm2-MdmX complex disruptors, retested hits, confirmation, luminescence, single concentration; shares compounds with Mdm2 MdmX PPI; Mdm2-MdmX binding, luminescent assay; inhibition, % at 8 µM; actives 55% (n = 10,000); in the data active = inhibition above about 40%
# FLuc counter: full-length luciferase signal inhibition, confirmation, counter-screen for Mdm2/MdmX interaction inhibitor project, cell-based, single concentration, SaOS-2 | SaOS-2 full-length luciferase counterscreen, luminescence | actives 77% (n = 6,200) | inhibition, % at 8 µM | AID 504607, 2011 | shares compounds with Mdm2 MdmX PPI;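 active = mean inhibition at 8 µM reaching about 37%, which flags the compound as non-specific, limit read from the data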;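 note: p53-null SaOS-2 cells with luciferase driven by a doxycycline-inducible promoter; compound on cells about two nights before reading with doxycycline added after day one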
# Numbers without * were called inactive; ? = inconclusive; . = not tested or not shown. Compounds with a hit are over-represented: about 4.1% of the library has one in this group of screens.
SMILES,Mdm2 MdmX PPI,Beta cell apopt,aSyn UTR inh,Bfl-1 A1 inh,CSC inhib,Mdm2-MdmX conf,FLuc counter
Cc1ccc(/C(N)=N/OC(=O)c2ccc(F)cc2)cc1,59*,-6,-194,-6,-5,16,.
CC[C@@H]1[C@H]2CCCC(=O)N3CC[C@@H](C[C@@H]1Nc1ccccc1)[C@@H]23,-15,2,9,1,-3,.,.
CCC(=O)Nc1ccc(/C(C)=N/NC(=O)c2c(Br)c(C)nn2C)cc1,18,-10,-7,0,-2,.,.
Cn1cc(S(=O)(=O)N2CCCC2)cc1C(=O)NCc1ccccc1Cl,-16,-2,33,1,4,.,.
CC(=O)c1c(C)[nH]c(C(=O)Nc2ccc(C)cn2)c1C,53*,-7,85*,-5,-7,48*,74*
CCCCn1c(N)c(N(CCOC)C(=O)c2ccc3c(c2)OCCO3)c(=O)[nH]c1=O,10,-6,5,-1,-10,.,.
NS(=O)(=O)c1ccc(Nc2nc(-c3ccc(F)cc3)cs2)cc1,25,-5,2,1,8,.,.
CC(=C/c1ccccc1)/C=N/n1c(-c2ccncc2)n[nH]c1=S,74*,-28,0,1,-28,78*,53*
COc1ccc2nc(C)cc(NCc3cccc(C(F)(F)F)c3)c2c1,79*,50,9,-2,.,60*,108*
COc1ccc(-c2nc(-c3ccc(NC(=O)c4ccncc4)cc3)no2)cc1OC,70*,.,-155,-1,30,82*,81*
COc1ccc(CNC(=O)CN2C(=O)NC(Cc3ccccc3)(c3ccccc3)C2=O)cc1OC (stereo not drawn),9,.,.,.,.,.,.
CC(=O)c1ccc(N2CCN(c3ccc4cc(S(=O)(=O)N5CCC(C)CC5)ccc4n3)CC2)cc1,61*,23,47,0,.,-2,.
CCCC(C(=O)Nc1cccc(S(=O)(=O)N2CCCC2)c1)c1ccccc1 (stereo not drawn),19,-3,18,1,-9,.,.
O=C(COC(=O)/C=C/c1ccc(F)cc1)NC1CCCCCC1,-18,-1,.,0,0,.,.
CCOC(=O)C(=O)N/N=C/c1ccc(F)cc1,7,2,-8,-1,-1,.,.
O=C(NCC(c1ccco1)N1CCc2ccccc2C1)c1ccc(Br)cc1 (stereo not drawn),25,3,-7,0,-7,.,.
O=[N+]([O-])c1ccc(-c2ccc(/C=N/Nc3nc(NCc4ccccc4)nc(N4CCOCC4)n3)o2)cc1,100*,26,-4,0,14,90*,54*
COc1ccc2[nH]c3c(c2c1)CCNC3=O,71*,-9,-23,0,-23,48*,34
CC(=O)N1CCC2(CC1)C/C(=N\NC(=S)Nc1ccccc1C)c1cc(O)ccc1O2,45,5,-13,1,2,.,.
COc1ccc(C(=O)Nc2ccc(NC(=O)c3ccccn3)cn2)cc1,-17,.,-35,.,.,.,.
Cc1ccc(-c2nc(CS(=O)(=O)CC(=O)Nc3cc(F)ccc3F)c(C)o2)cc1,23,5,-1,.,.,.,.
O=C(Nc1nc(-c2ccccn2)cs1)c1ccc(Cl)s1,70*,92*,68*,-1,80*,80*,24
Cc1ccc(NC(=S)N=Nc2c(O)n(C)c3ccc(S(=O)(=O)N4CCOCC4)cc23)cc1C,52*,.,77*,-1,2,41*,48*
Cc1ccc(S(=O)(=O)N2CCOCC2)cc1C(=O)OCCOc1cccc(Cl)c1,12,3,10,1,-7,.,.
C[C@H](CO)N1C[C@H](C)[C@@H](CN(C)C(=O)NC2CCCCC2)Oc2c(NC(=O)Nc3ccc(C(F)(F)F)cc3)cccc2C1=O,28,?,.,0,.,.,.
SMILES,Mdm2 MdmX PPI,Beta cell apopt,aSyn UTR inh,Bfl-1 A1 inh,CSC inhib,Mdm2-MdmX conf,FLuc counter
Cc1ccccc1Nc1nc(N)nc(CCl)n1,94*,-6,-5,1,-5,91*,40*
Cc1cc(Cl)ccc1NC(=O)CCC(=O)N/N=C/c1cc([N+](=O)[O-])ccc1O,62*,18,8,0,17,17,.
CN(C)S(=O)(=O)c1cccc(NC(=O)CSc2cccc3cccnc23)c1,97*,.,16,-1,84*,49*,17
O=C(NC1CCCC1)c1cc2nc(-c3ccccc3)cc(-c3ccccc3)n2n1,55*,22,41,0,23,15,.
Cc1c(OC(C)C(=O)NCc2ccncc2)ccc2c3c(c(=O)oc12)CCCC3 (stereo not drawn),21,.,-1,2,13,.,.
Fc1ccc(/C=N/NC(=S)Nc2ccc(Cl)cc2Cl)cc1,85*,2,-29,0,28,66*,58*
CCC(=O)NC(c1ccc(C)cc1)c1cc(Cl)c2cccnc2c1O (stereo not drawn),79*,88*,.,1,.,55*,24
CN(C)S(=O)(=O)c1cccc(NC(=O)c2cc(-c3cccs3)nn2-c2cccc(Cl)c2)c1,50*,14,17,0,34,58*,65*
CCC1CCCCN1C(=O)c1ccc(OC2CCN(C(=O)CCOC)CC2)cc1 (stereo not drawn),9,2,-82,1,8,.,.
N/C(=N\c1nc2ccccc2o1)NC(=O)c1ccc(F)cc1,67*,12,-132,2,4,8,.
Cc1cc(C)cc(OCC(=O)N2CCN(c3ncccn3)CC2)c1,17,1,.,1,-12,.,.
O=C(CCN1C(=O)/C(=C/c2ccc(Cl)cc2)SC1=S)NC1C=CS(=O)(=O)C1 (stereo not drawn),59*,-2,-32,1,23,36,.
O=C(N/N=C/c1cc([N+](=O)[O-])ccc1O)Nc1ccccc1,-8,-3,-17,-1,13,.,.
COc1ccc(N2CC(O)=C(c3nc4ccccc4s3)C2=N)cc1,8,0,6,0,12,.,.
Cc1cccc(NC(=S)NCCC(c2ccccc2)c2ccccc2)c1,53*,10,-18,1,39,7,.
CCOC(=O)c1[nH]c2ccc(OC)cc2c1NC(=S)N1CCN(c2ccccc2OC)CC1,52*,12,10,0,1,46*,69*
O=C(Cn1nc(-c2ccccc2)c2ccccc2c1=O)Nc1ccc(O)cc1,-16,-4,4,0,12,.,.
CCNc1nc(NC(C)C)nc(Oc2ccc(OCCOc3ccccc3)nn2)n1,51*,3,20,0,-12,11,.
Cc1cc(NC(=O)CSc2nc(-c3ccco3)cc(C(F)(F)F)n2)no1,65*,18,69*,0,-20,53*,77*

# Assay outcomes as filed in PubChem.
